In PubChem BioAssay (Tox21) one finds outcome and activity change, negative = inhibition data, which are given here for 40 molecules.

Structures are written as SMILES. Inconclusive results are not listed. Values without a mark were called inactive. Activity calls are given as the source filed them. The call rests on the fitted dose curve.
On the % scale 0 is the no-effect control and ±100 the full control effect.

Thyrotropin receptor (Homo sapiens), sequence (P16473 whole entry, looked up): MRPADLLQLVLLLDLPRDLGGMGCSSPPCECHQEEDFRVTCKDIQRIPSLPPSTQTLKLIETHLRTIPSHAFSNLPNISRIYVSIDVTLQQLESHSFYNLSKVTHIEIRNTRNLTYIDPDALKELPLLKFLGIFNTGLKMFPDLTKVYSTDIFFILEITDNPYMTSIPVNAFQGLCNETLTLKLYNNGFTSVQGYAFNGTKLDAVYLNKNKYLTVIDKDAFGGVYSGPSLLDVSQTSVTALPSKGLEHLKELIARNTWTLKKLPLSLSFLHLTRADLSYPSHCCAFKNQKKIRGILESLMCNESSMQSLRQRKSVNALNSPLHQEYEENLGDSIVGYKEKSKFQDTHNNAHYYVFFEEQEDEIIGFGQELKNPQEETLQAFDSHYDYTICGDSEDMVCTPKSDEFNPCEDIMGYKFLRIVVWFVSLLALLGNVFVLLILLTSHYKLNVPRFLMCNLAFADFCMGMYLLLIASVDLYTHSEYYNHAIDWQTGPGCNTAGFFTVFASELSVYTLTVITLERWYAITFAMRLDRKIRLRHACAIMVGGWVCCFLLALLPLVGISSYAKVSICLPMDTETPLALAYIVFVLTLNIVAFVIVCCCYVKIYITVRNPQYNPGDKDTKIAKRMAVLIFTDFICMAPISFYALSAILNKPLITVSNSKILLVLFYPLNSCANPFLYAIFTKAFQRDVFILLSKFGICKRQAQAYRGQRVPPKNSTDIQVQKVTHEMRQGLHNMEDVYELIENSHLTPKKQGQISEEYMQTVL

The assay addresses Thyrotropin receptor (Homo sapiens) (UniProt P16473). Put plainly: qHTS assay to identify small molecule antagonists of the thyroid stimulating hormone receptor (TSHR) signaling pathway (AID 1259385). Further: nearly all actives have a fitted effect of over 20% in size. As to conditions: TSHR-HEK293 cAMP HTRF, TSH-stimulated antagonist mode; series mostly up to 92.4 µM. An excerpt: U.S. Tox21 Program National Center for Advancing Translational Sciences [NCATS] NIH Chemical Genomics Center [NCGC] U.S. Environmental Protection Agency [EPA] National Institutes of Environmental Health Sciences [NIEHS] National Toxicology Program [NTP] U.S. Food and Drug Administration [FDA] Tox21 Assay Overview: TSHR is the receptor for thyrotropin (thyroid stimulating hormone or TSH), a member of the glycoprotein hormone family. TSH is released by the anterior pituitary gland and is the main regulator of thyroid gland growth and development. Upon binding circulating thyrotropin, a G-protein signal cascade activates adenylyl cyclase and […] cAMP concentration is increased. cAMP is a key second messenger involved extensively in cellular signal transduction pathways associated with the majority of G-protein coupled receptors (GPCRs). The activation of these GPCRs by neurotransmitters, lipids, nucleotides, peptides and hormones results in the activation or the inhibition of plasma membrane-bound adenylate cyclase through heterotrimeric G-proteins. A cell-based TSHR assay can be used to screen chemical compounds that modulate TSHR either in agonist or antagonist mode.
Tox21 Assay Protocol Summary: TSHR-Hek293 cells were dispensed at 800 cells/4uL/well in 1536-well white plates using a Multidrop dispenser. After the assay plates were incubated at a 37C/5% CO2 incubator for 18 hrs, 23 nL of compounds dissolved in DMSO, positive controls or DMSO only was transferred to the assay plate by a pin tool, followed by 1 ul medium containing Ro20-1724. For the antagonist mode screening, 1 uL of TSH was added on the top of the cell/compound mixtures to achieve a final agonist concentration of 1.5 ng/mL. After 30 min of incubation at room temperature, 2.5 ul/well of cAMP-d2 and 2.5 ul/well of anti-cAMP-cryptate were added respectively into the assay plates using a Flying Reagent Dispenser. The plates were incubated at room temperature for 1 hr. The fluorescence intensity in the plates was measured using an Envision plate reader. Each test compound was measured at 15 concentrations and in triplicates.
As for `O=C1CCCCC1Cl` (stereo not given), the call was inactive.

Consider `CC[C@H](O)C(C[C@H](C)N(C)C)(c1ccccc1)c1ccccc1`, for which the outcome was inactive. With `CC(=NC#N)N(C)Cc1ccc(Cl)nc1`, the outcome was inactive. The same measure, in the same setting: the value for `O=c1[nH]c2ccccc2n1C1CCNCC1` was “inactive”; that for `C=C1C[C@@H]2[C@H](CC[C@]3(C)C(=O)CC[C@@H]23)[C@@]2(C)C=CC(=O)C=C12` was “inactive”. Still for that read-out and setting: the value for `COc1cccc([C@@]2(O)CCCC[C@@H]2CN(C)C)c1` was “inactive”; that for `C=CC1(C)OC(=O)N(c2cc(Cl)cc(Cl)c2)C1=O` (stereo not given) was “inactive”. The same measure, in the same setting: the value for `CON(C)C(=O)Nc1ccc(Br)cc1` was “inactive”; that for `Clc1nc(Cl)nc(Nc2ccccc2Cl)n1` was “inactive”. `O=C(Cl)C(Cl)Cl`: the result was inactive. Same read-out and setting: under `CCOC(=O)Nc1cccc(OC(=O)Nc2ccccc2)c1` stands “inactive”; under `[O-][Br+2]([O-])O`, “inactive”. As for `CCC1(c2cccc(O)c2)CCCCN(C)C1` (stereo not given), the call was inactive. With `ClCCCCl`, the molecule was called inactive.

Regarding `NNCc1ccccc1`, the call was inactive. The same measure, in the same setting: the value for `CCCN1CCC[C@@H]2Cc3nc(N)ncc3C[C@H]21` was “inactive”; that for `CC(C)[N+](C)(CCC(C(N)=O)(c1ccccc1)c1ccccc1)C(C)C` was “inactive”. `C=CCN1CC[C@]23CCCC[C@H]2[C@H]1Cc1ccc(O)cc13`: the molecule was called inactive.

For `NC1(c2ccccc2)CCCCC1`, the outcome was inactive.

On to `[P]#[In]`, for which the call was inactive. Same read-out and setting: under `COc1ccc(C=O)cc1O` stands “inactive”. Still for that read-out and setting: the value for `CCOC(=O)N(C)N=O` was “inactive”. Same read-out and setting: the value for `CN1C(=O)COc2c(C(=O)NC3CN4CCC3CC4)cc(Cl)cc21` (stereo not given) was “inactive”. `CCCC[N+](=O)[O-]`: the result was inactive. Still for that read-out and setting: under `CCN[C@@H](C)Cc1ccccc1` stands “inactive”; under `CCCCCCCCBr`, “inactive”. For `CCC(C(N)=O)N1CCCC1=O` (stereo not given), the result was inactive. As for `O=CCCl`, the result was inactive. Same read-out and setting: under `O=C1C2CC=CCC2C(=O)N1SC(Cl)(Cl)Cl` (stereo not given) stands “inactive”; under `CCCC(C)(COC(N)=O)COC(N)=O`, “inactive”; under `CCN[C@@H](C)Cc1cccc(C(F)(F)F)c1`, “inactive”. Take `CCCOc1nn(C(=O)NS(=O)(=O)c2ccccc2C(=O)OC)c(=O)n1C`: the call was inactive. On the same count and under the same terms, under `CCOC(=O)c1ncn2c1CN(C)C(=O)c1c(I)cccc1-2` stands “inactive”. As for `Cc1ccc2c(c1)C1CN(C)CCC1N2` (stereo not given), the activity change, negative = inhibition is 8.62% [at 19 µM]. On to `OP(O)c1ccccc1`, for which the outcome was inactive. Still for that read-out and setting: under `NCCOS(=O)(=O)O` stands “inactive”; under `O=P(O)(O)CN(CP(=O)(O)O)CP(=O)(O)O`, “inactive”; under `O=C(O)C(F)(F)C(F)(F)C(F)(F)C(F)(F)C(F)(F)C(F)(F)F`, “inactive”. On the same count and under the same terms, the value for `CC[C@H](N)c1ccccc1` was “inactive”.

Take `CC(C)(N)Cc1ccc(Cl)cc1`: the result was inactive.
